Data: PubChem BioAssay AID651871 (Sanford-Burnham Center for Chemical Genomics, 2012)
“And” between values parts separate entries of the source, which are not always exact repeats. Equal entries are not always repeated.

test system: HL-1; assay: protection of cardiomyocytes from stress damage, SAR follow-up, cell-based, panel, H9c2 and HL-1, ATP luminescence, set 2 (AID 651871); conditions: H9c2/HL-1 cardiomyocytes, 2-deoxyglucose stress, with 2-deoxyglucose, run 10, at 79 µM (top of the series);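 also: cells exposed to stressor for 2 h before ATP readout; reference of the scale not given here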

| SMILES | activity (protection/inhibition) |
| --- | --- |
| COc1ccc2nc(-c3cc(OC)c(OC)c(OC)c3)cc(C(=O)NCC(=O)Nc3ccc(C(C)=O)cc3)c2c1 | 56% |
| CCOC(=O)c1cccc(NC(=O)CNC(=O)c2cc(-c3cc(OC)c(OC)c(OC)c3)nc3ccccc23)c1 | 98.6% |
| COc1ccc2c(c1OC)C(=O)N1c3ccccc3C(=O)N(Cc3cccc(Cl)c3Cl)C21 (stereo not drawn) | 36.7% and -11.3% |
